Data as given in PubChem BioAssay AID1159580 (chemical genetic matrix, 2015).
Where “and” joins values, the source holds several entries; their conditions need not be identical. Identical values can stand only once. Out of some 5,500 compounds screened, about 2,000 (36%) were called active. About 18% were inconclusive and are not listed. Rule as the data show it: active = normalized growth mostly below about 0.91 (no sharp cut-off); inconclusive = no clear call, values can overlap the other calls; inactive = mostly above about 0.92. Some of the results follow.

Assay: chemical genetic growth profiling, strain panel (AID 1159580);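 also: tested at 20 µM; growth read once vehicle control cultures reached saturation at 30 °C; 1 = growth at the plate median or of vehicle wells; lower values mean less growth of the strain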
Conditions: S. cerevisiae deletion strains, growth OD

Measured: normalized growth

CC(=O)O[C@@H]1CC2C(C)(C)C(=O)CC[C@]2(C)C2CC[C@@]3(C)[C@H](c4ccoc4)OC(=O)C4OC43[C@@]21C (some centres not stated)
inactive: locus YAL013W, strain DEP1, hits give low values 1.01 | locus YAL021C, strain ccr4, hits give low values 1.01 | locus YAL026C, strain drs2, hits give low values 0.982 | locus YAL030W, strain snc1, hits give low values 0.987 | locus YBL061C, strain skt5, hits give low values 0.98 | locus YBR009C, strain hhf1, hits give low values 0.985 | locus YBR021W, strain FUR4, hits give low values 0.953 | locus YBR023C, strain chs3, hits give low values 0.992 | locus YBR171W, strain sec66, hits give low values 0.952 | locus YBR229C, strain ROT2, hits give low values 1 | locus YBR231C, strain swc5, hits give low values 1.01 | locus YBR279W, strain paf1, hits give low values 0.991 | locus YCL011C, strain gbp2, hits give low values 0.977 | locus YCL016C, strain dcc1, hits give low values 1.03 | locus YCL029C, strain bik1, hits give low values 1.02 | locus YCL069W, strain vba3, hits give low values 0.96 | locus YCR088W, strain abp1, hits give low values 0.973 | locus YDL005C, strain med2, hits give low values 0.968 | locus YDL035C, strain GPR1, hits give low values 0.985 | locus YDL040C, strain nat1, hits give low values 0.976 | locus YDL074C, strain BRE1, hits give low values 0.985 | locus YDL101C, strain DUN1, hits give low values 1.01 | locus YDL134C, strain PPH21, hits give low values 0.992 | locus YDL185W, strain tfp1, hits give low values 1.01 | locus YDL192W, strain arf1, hits give low values 1.01 | locus YDR001C, strain nth1, hits give low values 0.981 | locus YDR069C, strain doa4, hits give low values 0.943 | locus YDR101C, strain arx1, hits give low values 0.994 | locus YDR137W, strain rgp1, hits give low values 0.968 | locus YDR159W, strain sac3, hits give low values 0.917 | locus YDR162C, strain NBP2, hits give low values 0.981 | locus YDR195W, strain ref2 0.972 | locus YDR297W, strain sur2, hits give low values 0.98 | locus YDR318W, strain mcm21, hits give low values 1 | locus YDR334W, strain swr1, hits give low values 0.98 | locus YDR335W, strain msn5, hits give low values 0.981 | locus YDR388W, hits give low values 1.01 | locus YDR392W, strain spt3, hits give low values 0.897 | locus YDR502C, strain sam2, hits give low values 1.02 | locus YEL003W, strain gim4, hits give low values 0.965 | locus YEL037C, strain rad23, hits give low values 0.978 | locus YEL061C, strain CIN8 (second series), hits give low values 0.961 | locus YEL061C, strain CIN8, hits give low values 1 | locus YER015W, strain faa2, hits give low values 1 | locus YER016W, strain bim1, hits give low values 0.972 | locus YER110C, hits give low values 1.02 | locus YER111C, strain swi4, hits give low values 0.961 | locus YER155C, strain BEM2 (second series), hits give low values 1.01 | locus YER155C, strain BEM2, hits give low values 0.978 | locus YER167W, strain BCK2, hits give low values 0.993 | locus YFR010W, strain ubp6, hits give low values 0.958 | locus YGL078C, strain dbp3, hits give low values 1.01 | locus YGL086W, strain mad1, hits give low values 1.01 | locus YGL167C, strain pmr1, hits give low values 0.989 | locus YGL173C, strain kem1, hits give low values 0.957 | locus YGL227W, strain vid30, hits give low values 0.975 | locus YGL240W, strain doc1, hits give low values 0.979 | locus YGL248W, strain PDE1, hits give low values 0.998 | locus YGR135W, strain pre9, hits give low values 1.03 | locus YGR252W, strain gcn5, hits give low values 0.959 | locus YHR013C, strain ard1, hits give low values 0.979 | locus YHR027C, strain rpn1, hits give low values 0.987 | locus YHR030C, strain SLT2, hits give low values 1.01 and 0.997 | locus YHR079C, strain IRE1 (second series), hits give low values 1.02 | locus YHR079C, strain IRE1, hits give low values 0.987 | locus YHR094C, strain hxt1, hits give low values 1.02 | locus YHR129C, strain ARP1, hits give low values 0.999 | locus YHR142W, strain chs7, hits give low values 0.96 | locus YHR200W, strain rpn10, hits give low values 1 | locus YIL066C, strain RNR3, hits give low values 0.982 | locus YIL073C, strain SPO22, hits give low values 1.01 | locus YIL125W, strain kgd1, hits give low values 0.998 | locus YIR030C, strain dcg1, hits give low values 1.01 | locus YJL092W, strain hpr5, hits give low values 0.973 | locus YJL095W, strain BCK1 (second series), hits give low values 0.993 | locus YJL095W, strain BCK1, hits give low values 0.994 and 0.967 | locus YJL115W, strain asf1, hits give low values 0.99 | locus YJL129C, strain trk1, hits give low values 0.928 | locus YJL134W, strain LCB3, hits give low values 0.999 | locus YJL154C, strain vps35, hits give low values 0.984 | locus YJL164C, strain tpk1, hits give low values 1.01 | locus YJL166W, strain qcr8, hits give low values 0.977 | locus YJL168C, strain set2, hits give low values 1.02 | locus YJL187C, strain SWE1 (second series), hits give low values 1.01 | locus YJR066W, strain TOR1, hits give low values 0.95 | locus YJR075W, strain HOC1, hits give low values 0.992 | locus YKL009W, strain mrt4, hits give low values 0.98 | locus YKL068W, hits give low values 1 | locus YKL085W, strain MDH1 (second series), hits give low values 1.01 | locus YKL085W, strain MDH1, hits give low values 1.01 | locus YKL160W, strain elf1, hits give low values 1.03 | locus YKL190W, strain CNB1, hits give low values 1 | locus YKR001C, strain vps1, hits give low values 0.987 | locus YKR026C, strain gcn3, hits give low values 0.966 | locus YKR091W, strain srl3, hits give low values 0.996 | locus YLL001W, strain dnm1, hits give low values 0.959 | locus YLL026W, hits give low values 0.989 | locus YLL041C, strain sdh2, hits give low values 1 | locus YLR027C, strain aat2, hits give low values 1 | locus YLR039C, strain RIC1, hits give low values 1.03 | locus YLR058C, strain SHM2, hits give low values 1 | locus YLR102C, strain apc9, hits give low values 1.01 | locus YLR113W, strain HOG1, hits give low values 1.02 | locus YLR221C, strain rsa3, hits give low values 0.946 | locus YLR258W, strain gsy2, hits give low values 0.988 | locus YLR262C, strain YPT6 (second series), hits give low values 0.97 | locus YLR262C, strain YPT6, hits give low values 1.01 | locus YLR268W, strain sec22, hits give low values 0.994 | locus YLR320W, strain mms22, hits give low values 0.969 | locus YLR342W, strain FKS1 (second series), hits give low values 1 | locus YLR342W, strain FKS1, hits give low values 0.977 | locus YLR357W, strain rsc2, hits give low values 1.02 | locus YLR370C, strain arc18, hits give low values 0.957 | locus YLR371W, strain rom2, hits give low values 1 | locus YLR384C, strain iki3, hits give low values 0.976 | locus YLR418C, strain cdc73, hits give low values 0.979 | locus YML016C, strain PPZ1, hits give low values 0.994 | locus YML032C, strain rad52, hits give low values 0.995 | locus YML120C, strain ndi1, hits give low values 1.01 | locus YML124C, strain tub3, hits give low values 1 | locus YMR058W, strain fet3, hits give low values 0.991 | locus YMR078C, strain ctf18, hits give low values 1.01 | locus YMR125W, strain sto1, hits give low values 0.978 | locus YMR129W, hits give low values 0.985 | locus YMR205C, strain PFK2, hits give low values 1 | locus YMR223W, strain ubp8, hits give low values 1.01 | locus YMR231W, strain pep5, hits give low values 0.966 | locus YMR307W, strain GAS1, hits give low values 0.937 | locus YNL067W, strain RPL9B, hits give low values 1.01 | locus YNL071W, strain lat1, hits give low values 0.989 | locus YNL153C, strain GIM3, hits give low values 1.01 | locus YNL183C, strain NPR1, hits give low values 0.982 | locus YNL209W, strain ssb2, hits give low values 0.997 | locus YNL233W, strain BNI4, hits give low values 0.997 | locus YNL248C, strain rpa49, hits give low values 0.942 | locus YNL250W, strain rad50, hits give low values 1.01 | locus YNL271C, strain bni1, hits give low values 1.01 | locus YNL298W, strain CLA4, hits give low values 1.01 | locus YNL307C, strain MCK1, hits give low values 1.02 | locus YNL322C, strain KRE1 (second series), hits give low values 0.985 | locus YNR049C, strain mso1, hits give low values 0.98 | locus YNR052C, strain pop2, hits give low values 1.01 | locus YOL012C, strain htz1 0.799 | locus YOL147C, strain pex11, hits give low values 1.01 | locus YOR001W, strain rrp6, hits give low values 0.925 | locus YOR061W, strain CKA2, hits give low values 0.985 | locus YOR069W, strain VPS5, hits give low values 1.01 | locus YOR070C, strain gyp1, hits give low values 0.989 | locus YOR080W, strain dia2, hits give low values 0.976 | locus YOR083W, strain WHI5, hits give low values 1.03 | locus YOR106W, strain vam3, hits give low values 1 | locus YOR136W, strain idh2, hits give low values 1.02 | locus YOR144C, strain elg1, hits give low values 1 | locus YOR184W, strain ser1, hits give low values 0.989 | locus YOR231W, strain MKK1, hits give low values 1.01 | locus YOR265W, strain rbl2, hits give low values 0.979 | locus YOR270C, strain vph1, hits give low values 0.835 | locus YOR290C, strain snf2, hits give low values 1.01 | locus YOR316C, strain cot1, hits give low values 1.02 | locus YPL051W, strain arl3, hits give low values 0.964 | locus YPL055C, strain LGE1, hits give low values 0.963 | locus YPL078C, strain atp4, hits give low values 1.03 | locus YPL106C, strain sse1, hits give low values 1.01 | locus YPL240C, strain hsp82, hits give low values 0.978 | locus YPL241C, strain CIN2, hits give low values 0.999 | locus YPL256C, strain CLN2, hits give low values 1.01 | locus YPR119W, strain clb2, hits give low values 1.01 | locus YPR141C, strain kar3, hits give low values 1.01 | locus YPR163C, strain tif3, hits give low values 1.01 | locus YPR167C, strain met16, hits give low values 1.01 | strain wtn01, hits give low values 0.977
active: locus YGL253W, strain hxk2, hits give low values 0.874
